The text below walks through data of PubChem BioAssay (Tox21).

Results filed as inconclusive are left out. A call without a number means that no potency is given here. The source made the active and inactive calls. The call rests on the fitted dose curve; in most records, active means well fitted cell-killing curve with a large enough effect in the repeat runs; inconclusive means weak or mixed curves, or effect the other way; inactive means flat fitted curve, though single readings scatter.
Potency means the concentration at half of the fitted maximal effect.

This assay in a line: qHTS RealTime-Glo MT Cell Viability Assay in HEK293 cells - 0 hour (AID 1224880). Further: nearly all actives have a fitted effect of over 45% in size. The following applies: RealTime-Glo luminescence; series mostly up to 76.8 µM. The source says: U.S. Tox21 Program National Center for Advancing Translational Sciences [NCATS] NIH Chemical Genomics Center [NCGC] U.S. Environmental Protection Agency [EPA] National Institutes of Environmental Health Sciences [NIEHS] National Toxicology Program [NTP] U.S. Food and Drug Administration [FDA] Tox21 Assay Overview: Measure of cell viability is critical in the cell-base assay. Analysis of cell viability is necessary for the characterization of cell responses to cytotoxic drugs and environmental stress. A RealTime-Glo MT Cell Viability Assay to monitor cell viability in real time of continues cell culture during 40 hours of compound treatment was used to screen Tox21 10K library compounds in Hek293 cells. The RealTime-Glo MT Cell Viability Assay is a nonlytic, homogeneous, bioluminescent method to measure cell viability in real time using a simple, plate-based method. The assay involves adding NanoLuc luciferase and a cell-permeant prosubstrate to cells in culture. Viable cells reduce the proprietary prosubstrate to generate a substrate for NanoLuc luciferase. This substrate diffuses from cells into the surrounding culture medium, where it is rapidly used by the NanoLuc Enzyme to produce a luminescent signal. The signal correlates with the number of viable cells, making the assay well suited for cytotoxicity studies.
Tox21 Assay Protocol Summary: The mixture of Hek293 cell suspension and reagents were dispensed at 600cells/6 ul/well in 1536-well tissue culture treated black solid bottom plates using a Multidrop dispenser. After the assay plates were incubated at a 37 C/5% CO2 incubator for 5 hours, 23 nL of compounds dissolved in DMSO, positive and negative controls was transferred to the assay plate by a pintool work station. The plates were incubated at 37 C for 40 hours. The luminescence intensity were measured at 0h, 8h, 16h, 24h, 32h and 40h time points using ViewLux plate reader during compound treatment.
(In qHTS, concentration-response curves come from the screen itself.)
`C=CC(=O)OCCOCCOCCOCCOC(=O)C=C`: the Potency result was “inactive”.
The result for `C=C1C(=C/C=C2\CCC[C@]3(C)[C@@H]([C@H](C)/C=C/[C@@H](O)C4CC4)CC[C@@H]23)C[C@@H](O)C[C@@H]1O` reads “inactive”; that for `CCCCCCCCCCCCN1CCCCCC1=O`, “inactive”; that for `CCOC(=O)C1=C[C@]2(CC)CCCN3CCc4c(n1c1ccccc41)[C@@H]32`, “inactive”.
Then `Cc1cc(C(=O)O)ccc1[N+](=O)[O-]`, with “inactive”; and `CCOCC(O)COc1ccc(NC(=O)CC[S+](C)C)cc1` (stereo not given), with “inactive”; and `CC(C)(C)OCC1CO1` (stereo not given), with “inactive”.
Consider `Cc1oc2c(NC(=O)c3c(Cl)cccc3Cl)cccc2c1C(C)(C)O`, for which the Potency result is “inactive”.
Then `O=C(O)c1ccc(S(=O)(=O)O)cc1C(=O)O`, with “inactive”; and `C=CC(=O)OCCOc1ccccc1`, with “inactive”; and `O=CC1CC=CCC1` (stereo not given), with “inactive”.
The result for `OCc1cc(C(O)CNCCCCCCOCCCCc2ccccc2)ccc1O` (stereo not given) reads “inactive”.
Take `O=C(O)C1(C(=O)Nc2ccc(Cl)cc2Cl)CC1`: the Potency result is “inactive”.
The result for `C[C@H]1C[C@H]2[C@@H]3CCC4=CC(=O)C=C[C@]4(C)[C@@]3(Cl)[C@@H](O)C[C@]2(C)[C@@]1(O)C(=O)CO` reads “inactive”; that for `CCCCC`, “inactive”; that for `S=C([S-])NCCNC(=S)[S-].[Mn+2]`, “inactive”.
Then `CC(C)(C)Cl`, with “inactive”.
`N=c1ccn2c(n1)O[C@H]1[C@H](O)[C@@H](CO)O[C@H]12`: the Potency result is “inactive”.
Then `CC(C)OC(=O)C(C)N(C(=O)c1ccccc1)c1ccc(F)c(Cl)c1` (stereo not given), with “inactive”; and `COc1ccc(C(=O)N2CCN(CC(=O)N3CCOCC3)CC2)cc1`, with “inactive”.
The result for `COc1cc2nc(N3CCN(C(=O)C4COc5ccccc5O4)CC3)nc(N)c2cc1OC` (stereo not given) reads 19 µM (active).
The result for `O=C(NCC1CN(c2ccc(N3CCOCC3=O)cc2)C(=O)O1)c1ccc(Cl)s1` (stereo not given) reads “inactive”; that for `CCCn1cnc2c1c(=O)n(CCCCC(C)=O)c(=O)n2C`, “inactive”; that for `CC(=O)OC[C@H]1O[C@@H](n2ncc(=O)[nH]c2=O)[C@H](OC(C)=O)[C@@H]1OC(C)=O`, “inactive”.
Turning to `CCO[Si](CCCCl)(OCC)OCC`, the Potency result was “inactive”.
Then `CCn1cc(C(=O)O)c(=O)c2cnc(N3CCNCC3)nc21`, with “inactive”; and `C=CC1CC2C=CC1C2` (stereo not given), with “inactive”; and `O=C(OCCCCCCOC(=O)c1ccccc1)c1ccccc1`, with “inactive”.
Then `CC(C)C[C@H]1C(=O)N2CCC[C@H]2[C@]2(O)O[C@](NC(=O)[C@@H]3C=C4c5cccc6[nH]c(Br)c(c56)C[C@H]4N(C)C3)(C(C)C)C(=O)N12`, with “inactive”; and `CC1=CC=C(C(C)C)CC1`, with “inactive”; and `c1ccc(-c2ccccn2)nc1`, with “inactive”.
The result for `C=C(C)C(=O)OCCO` reads “inactive”; that for `COc1ccc(-c2nc3ccc(C4=NNC(=O)CC4C)cc3[nH]2)cc1` (stereo not given), “inactive”; that for `CCc1cc(C2=C(C(=O)O)N(c3ccccc3C(F)(F)F)S(=O)(=O)c3ccccc32)cc2c1OCO2`, 43.1 µM (active).
Regarding `Cc1ccc(N=Nc2c(O)c(C(=O)O)cc3ccccc23)c(S(=O)(=O)O)c1`, the Potency entry was “inactive”.
Consider `CCC(CC)Nc1ccc(C)c(C)c1`, for which the Potency entry was “inactive”.
For the compound `O=C(O)c1nc(Cl)c(Cl)c(Cl)c1Cl`, the Potency entry is “inactive”.
The result for `CC(C)=CCC/C(C)=C/CC/C(C)=C/CO` reads “inactive”; that for `COCC(C)OC(C)=O` (stereo not given), “inactive”; that for `CC(C)(CO)[N+](=O)[O-]`, “inactive”.
